FECH block: blocks human mitochondrial ferrochelatase activity. calls only at 10 µM (by protocol). AID 1671448. actives 3.3% (n = 20,000). purified FECH, Ni-mesoporphyrin absorbance 550 nm;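 active = enzyme reaction rate more than 3 SD below the solvent-only control wells on the same plate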;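 note: lower slope than DMSO wells means FECH inhibition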
Target sequence (P22830 whole entry, looked up): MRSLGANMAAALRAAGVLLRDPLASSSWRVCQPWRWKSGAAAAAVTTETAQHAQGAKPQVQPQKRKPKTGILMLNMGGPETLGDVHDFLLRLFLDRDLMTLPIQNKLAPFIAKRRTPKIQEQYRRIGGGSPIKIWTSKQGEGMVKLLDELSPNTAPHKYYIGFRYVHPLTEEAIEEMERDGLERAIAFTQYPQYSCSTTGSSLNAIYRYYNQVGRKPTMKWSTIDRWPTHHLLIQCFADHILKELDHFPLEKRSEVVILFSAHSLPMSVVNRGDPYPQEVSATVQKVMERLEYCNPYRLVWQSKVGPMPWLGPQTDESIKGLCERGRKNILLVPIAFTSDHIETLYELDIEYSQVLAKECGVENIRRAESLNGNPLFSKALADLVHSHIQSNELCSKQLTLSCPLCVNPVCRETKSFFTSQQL
Calls only; 0 = inactive; + = active, no number. The full list was thinned out, with hits kept by preference.

SMILES	FECH block
NS(=O)(=O)c1ccc(NC(=O)CSc2nc3c(c(=O)[nH]2)CCCC3)cc1	+
Cc1ncc2c(c1CNCC1(O)CCCN(CC3CCC3)C1=O)CCNC2 (stereo not given)	0
Cc1cccc(NCc2cc(=O)n3[nH]c(NCc4ccc(F)cc4)nc3n2)c1C	0
CCn1c(=O)n(CCOc2ccc(F)cc2)c(=O)c2cnc(-c3ccc(Cl)cc3)nc21	+
O=C(CN1c2ccc(Br)cc2-c2ccccc2S1(=O)=O)NCC1CCCO1 (stereo not given)	+
Cc1cc(Nc2ccc(OC(=O)c3ccco3)cc2)n2nc(-c3cccnc3)nc2n1	+
Cc1cc(N2CCCC2)nc(Nc2ccc(NC(=O)C(C)C)cc2)n1	0
Cc1cccc(C)c1NCc1nc2nc3c(c(=O)n2[nH]1)CCC3	+
O=S(=O)(c1ccc(Br)cc1)N1CCN(c2cc(-c3ccc(F)cc3)ncn2)CC1	0
O=C(NCC(=O)N1CCC(c2nc(-c3ccc(F)cc3)no2)CC1)c1ccco1	0
Cc1ccc(C(=O)Nc2nc3n(n2)C(c2ccccc2)C=C(c2ccccc2)N3)cc1 (stereo not given)	0
CC(c1cccc(-c2nnnn2-c2ccccc2)c1)N1CCCC1 (stereo not given)	0
CC(C)c1ccc2c(c1)-c1ccccc1S(=O)(=O)N2CC(=O)NCCN1CCOCC1	0
CC1CCN(S(=O)(=O)c2ccc3c(c2)CCN3C(=O)CCC(=O)N2CCCCCC2)CC1	0
CCOc1ccccc1C(=O)Nc1cc(N2CCCS2(=O)=O)ccc1C	0
COc1ccc(CNc2nc3nc(CNc4ccccc4)cc(=O)n3[nH]2)cc1	0
CC(C)c1noc(C2CCCN2C(=O)c2cccc(Cn3cccn3)c2)n1 (stereo not given)	0
O=C(NCc1ccccc1F)c1cccn1-c1nnc(N2CCCCC2)s1	+
CC(C)c1noc(C2CCCN(Cc3cc4ccccc4[nH]c3=O)C2)n1 (stereo not given)	0
NS(=O)(=O)c1ccc(NC(=O)CSc2nc3c(c(=O)[nH]2)CCC3)cc1	0
O=C(Nc1ccccc1CCc1nc2ccccc2[nH]1)C1CCCN(S(=O)(=O)N2CCCC2)C1 (stereo not given)	0
c1ccn2cc(CCn3cnnc3)nc2c1	0
Cc1nc2nc(-c3ccccc3)nn2c(Sc2ccccc2NC(=O)c2cccc(Cl)c2)c1C	0
CC1c2cccn2CCN1C(=O)c1ccc(C#CC(C)(C)O)o1 (stereo not given)	0
Cc1nc(C(=O)N2CC[C@@H](c3ccc4ccccc4c3)[C@H](O)C2)c(C)o1	0
SMILES	FECH block
O=S(=O)(NCc1nc2cccnc2n1C1CCCC1)c1ccc(F)c(Cl)c1	0
Cc1ccc(N2C(=O)N(CC(=O)NC3CCCCC3)c3ccccc3S2(=O)=O)c(C)c1	0
CCOC(=O)C1CCN(S(=O)(=O)c2cc3c(cc2Cl)NC(=O)CO3)CC1	0
OCCN1CCN(c2nc(Nc3ccc(Cl)cc3)c3cnn(-c4ccccc4)c3n2)CC1	+
CCc1[nH]c2c(CNC(=O)c3ccnc(-n4cnnc4)c3)cc(C)cc2c1C	0
COCc1cc(CN(C)c2cc(C(C)C)nc(C)n2)[nH]n1	0
Cc1n[nH]c(C)c1CNC(=O)c1cc(COc2c(F)cccc2F)on1	0
Cc1ccc(CN2CC(=O)N(Cc3ccccc3)c3ccccc3S2(=O)=O)cc1	0
COc1ccc(C)cc1NC(=O)Cn1ccnc1-c1nccn1C	0
O=c1cc(CNc2ccc(Br)cc2)nc2nc(NCc3ccccc3)[nH]n12	0
O=C(NCCCN1CCCCC1)C1CCN(c2ccc(-c3ccccc3)nn2)CC1	0
CCc1c(C)nc(SCc2nc(-c3cccc(Cl)c3)oc2C)[nH]c1=O	0
Cc1cc(C)c(CN2CCC3(CCNC(=O)CC3)CC2)c(C)c1	+
CC(C)Cc1cc(CNc2ncnc3sc4c(c23)CCNC4)no1	0
CN(Cc1ccc2ccccc2n1)C(=O)c1ccc(N2CC(O)C2)nc1	0
COc1cccc(OC)c1-c1ccc2nc(CO)[nH]c2c1	+
CC(C)(C)CNC(=O)c1[nH]cnc1C(=O)NCCc1c[nH]c2ccccc12	0
Cc1ccc(NC(=O)CN2CCN(Cc3ccc(F)cc3)S2(=O)=O)cc1C	0
O=C1c2cccnc2CN1Cc1noc(C2CCCC2)n1	0
CCCN(CCC)c1ncc(NS(=O)(=O)c2c(C)cc(C)cc2C)cc1C(=O)O	0
Cc1oc(-c2ccccc2Cl)cc1C(=O)NCCc1cnc[nH]1	+
O=C(CN1CCN(Cc2ccc(F)cc2Cl)S1(=O)=O)Nc1ccc2c(c1)OCO2	0
Cc1ccc(Cl)c(CN2CCC(Cc3nnc(CO)n3C)CC2)c1F	+
CCOc1ccccc1CN(CC)C(=O)c1nn(C)c(=O)c2ccccc12	0
CCCc1cc(=O)n2[nH]c(CNc3cccc(Cl)c3)nc2n1	+
CC(C)NC(=O)[C@@H]1C[C@H](N)CN1C(=O)C1(c2ccc(F)cc2)CCOCC1	0
CCOc1ccc(-c2ccnc(CC3CCN(C)CC3)n2)cc1C(=O)O	0
CCn1nc(-c2ccccc2)c(-c2ccccc2)c(C(=O)Nc2ccc(S(N)(=O)=O)cc2)c1=O	+
Cn1nc(C(=O)O)c2c1CCN(C(=O)CSC13CC4CC(CC(C4)C1)C3)C2	0

Compound activity (PubChem)
